± gives the standard deviation of the averaged measurements.
What was measured:
Details in all cases: concentration: 10 µM; 24 h
[1] = test system: HCC1569; assay: cell number relative to DMSO (% of DMSO); higher = more cells (less growth inhibition / toxicity)
Procedure, shortened: (§1)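 After 24 h at 37 °C with compounds at 10 µM, in triplicate, HCC1569 and TDF cells were fixed with 3.7% formaldehyde. Immunostaining used a rabbit anti-H1.0 antibody and an AlexaFluor 647 secondary, with DAPI, and six fields per well were imaged at ×10. H1.0 nuclear intensity or cell number is presented as percent of the plate control, from the median of replicates, with HCC1569 values smoothed for positional effects.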

[2] = test system: TDF; assay: as above
Procedure, shortened: as §1

[3] = test system: TDF; assay: H1.0 immunofluorescence intensity relative to DMSO (% of DMSO); higher = stronger H1.0 induction, active = 120 or more
Procedure, shortened: as §1

[4] = test system: HCC1569; assay: H1.0 immunofluorescence intensity relative to DMSO (% of DMSO); higher = stronger H1.0 induction, active = 140 or more
Procedure, shortened: as §1
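Throughout, for H1.0 immunofluorescence intensity relative to DMSO: TDF is a line of transformed human dermal fibroblasts of mesenchymal origin.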
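Throughout, for cell number relative to DMSO: TDF denotes transformed human dermal fibroblasts of mesenchymal origin.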

Row | Structure (SMILES) | cell number [1] | cell number [2] | H1.0 immunofluorescence intensity [3] | H1.0 immunofluorescence intensity [4]
1 | CC1COc2c(N3CCN(C)CC3)c(F)cc3c(=O)c(C(=O)O)cn1c23 (stereo not given) [Levofloxacin] | 103 | 100 | 98.5 (inactive) | 101 (inactive)
2 | O=[N+]([O-])c1cccc2cn[nH]c12 [7-Nitroindazole] | 105 | 109 | 90.5 (inactive) | 92.6 (inactive)
3 | COc1cccc2c1C(=O)c1c(O)c3c(c(O)c1C2=O)CC(O)(C(C)=O)CC3OC1CC(N)C(O)C(C)O1 (stereo not given) [Daunorubicin] | 53.3 ± 2.3 | 8.2 ± 1.4 | 134 (active) | 1730 (active)
4 | CC(=O)OCC1(O)CC23CCC4c5ccoc5CCC4(C)C2CCC1C3 (stereo not given) [Cafestol acetate] | 103 | 98.6 | 97.6 (inactive) | 98.4 (inactive)
5 | CC1c2cccc(O)c2C(O)=C2C(=O)C3(O)C(O)=C(C(N)=O)C(=O)C(N(C)C)C3C(O)C21.Cl (stereo not given) [Doxycycline hydrochloride] | 96.5 | 107 | 96.9 (inactive) | 105 (inactive)
6 | Br.CN1CCc2cc(O)c(O)cc2C(c2ccccc2)C1 (stereo not given) | 105 | 98.2 | 89.8 (inactive) | 105 (inactive)
7 | O=C(Nc1cccc(Cl)c1)Nc1ncc(CCNc2ncnc3ccsc23)s1 | 66.1 | 42.9 | 103 (inactive) | 178 (active)
8 | C#CC1(O)CCC2C3CCC4=CC(=O)CCC4C3CCC21CC (stereo not given) [Levonorgestrel] | 100 | 91.5 | 99.8 (inactive) | 98.5 (inactive)
9 | CCCCCC=CCC=CCCCCCCCC(=O)O [9(E),12(E)-Octadecadienoic acid] | 96.5 | 107 | 100 (inactive) | 108 (inactive)
10 | Nc1nccc(-c2c(-c3ccc(F)cc3)ncn2C2CCNCC2)n1 | 84.5 | 89.4 | 88.6 (inactive) | 143 (active)
11 | CC1(C(=O)O)CCC2(C)CCC3(C)C(=CC(=O)C4C5(C)CCC(O)C(C)(C)C5CCC43C)C2C1 (stereo not given) | 102 | 108 | 98.4 (inactive) | 84.4 (inactive)
12 | CC(C)(C)C(=O)C(Oc1ccc(Cl)cc1)n1ccnc1 (stereo not given) [Climbazole] | 99.5 | 98.7 | 92.2 (inactive) | 99.3 (inactive)
13 | CN1CCN(CCCN2c3ccccc3Sc3ccc(Cl)cc32)CC1.O=C(O)C=CC(=O)O.O=C(O)C=CC(=O)O [Prochlorperazine dimaleate] | 83.7 | 105 | 110 (inactive) | 157 (active)
14 | O=C(O)C=Cc1cc(Br)c(Br)c(Br)c1Br [Casein Kinase II Inhibitor III, TBCA] | 98.7 | 113 | 92.9 (inactive) | 105 (inactive)
15 | O=C(O)c1cn(C2CC2)c2cc(N3C[C@@H]4C[C@H]3CN4)c(F)cc2c1=O | 99.1 | 109 | 91.9 (inactive) | 102 (inactive)
16 | CC(C=CC1(O)C(C)=CC(=O)CC1(C)C)=CC(=O)O (racemic) | 103 | 103 | 99.5 (inactive) | 88.1 (inactive)
17 | CCCCCCCCC1OC1CCCCCCCC(=O)O (stereo not given) [Epoxy-oleic acid] | 97.7 | 99.9 | 96.8 (inactive) | 99.1 (inactive)
18 | O=C(Nc1ccc(Cl)cc1)c1ccccc1NCc1ccncc1 [VEGF Receptor Tyrosine Kinase Inhibitor II] | 106 | 96.3 | 96.5 (inactive) | 98.1 (inactive)
19 | C=C(C)C1CCC2(CO)CCC3(C)C(CCC4C5(C)CCC(O)C(C)(C)C5CCC43C)C12 (stereo not given) [Betulin] | 107 | 99.2 | 98.9 (inactive) | 95.6 (inactive)
20 | COc1ccc(CCN(C)CCCC(C#N)(c2cc(OC)c(OC)c(OC)c2)C(C)C)cc1OC.Cl (racemic) | 96.5 | 109 | 89 (inactive) | 92.3 (inactive)
21 | CN1C2CCC1CC(NC(=O)c1nn(C)c3ccccc13)C2.O=C(O)C=CC(=O)O (stereo not given) [LY-278,584 maleate] | 104 | 94.8 | 99.1 (inactive) | 93 (inactive)
22 | CC1C(NC(=O)C(=NOC(C)(C)C(=O)O)c2csc(N)n2)C(=O)N1S(=O)(=O)O (stereo not given) [Aztreonam] | 105 | 105 | 93.1 (inactive) | 103 (inactive)
23 | N#Cc1c(O)c2c(-c3ccc(-c4ccccc4O)cc3)csc2[nH]c1=O | 102 | 92.5 | 98.8 (inactive) | 96.3 (inactive)
24 | OCC1OC(O)C(Cl)C(O)C1O [2-Chloro-2-deoxy-D-glucose] | 104 | 101 | 101 (inactive) | 92 (inactive)
25 | O=[N+]([O-])c1ccc(-c2nc(-c3ccc(F)cc3)c(-c3ccncc3)[nH]2)cc1 | 89.9 | 101 | 84.2 (inactive) | 139 (inactive)

Row | Structure (SMILES) | cell number [1] | cell number [2] | H1.0 immunofluorescence intensity [3] | H1.0 immunofluorescence intensity [4]
26 | CC(C)c1cccc(O)c(=O)c1 [Hinokitiol] | 83.8 | 83 | 89.5 (inactive) | 94.8 (inactive)
27 | Cl.NNc1nncc2ccccc12 [Hydralazine hydrochloride] | 101 | 107 | 93.2 (inactive) | 92 (inactive)
28 | CCCCCC(O)CC(=O)CCc1ccc(O)c(OC)c1 (stereo not given) [Gingerol] | 99.3 | 97.2 | 92.9 (inactive) | 85.8 (inactive)
29 | CCC1=C(C)CN(C(=O)NCCc2ccc(S(=O)(=O)NC(=O)NC3CCC(C)CC3)cc2)C1=O (stereo not given) [Glimepiride] | 102 | 111 | 93.1 (inactive) | 106 (inactive)
30 | CC1C(=O)OC2C(O)C34C5CC(C(C)(C)C)C36C(OC(=O)C6O)OC4(C(=O)O5)C12O (stereo not given) [Ginkgolide B] | 104 | 104 | 101 (inactive) | 82.4 (inactive)
31 | CC(C)=CCCC(C)=CCOc1ccc2ccc(=O)oc2c1 [Auraptene] | 105 | 103 | 103 (inactive) | 97.1 (inactive)
32 | CC(NCCc1ccc(O)cc1)C(O)c1ccc(O)cc1.Cl (stereo not given) [Ritodrine hydrochloride] | 107 | 113 | 101 (inactive) | 91.5 (inactive)
33 | CSCC[C@@H](C=O)NC(=O)[C@H](CC(C)C)NC(=O)[C@H](CC(C)C)NC(C)=O | 99.2 | 95.5 | 96.4 (inactive) | 92.2 (inactive)
34 | COc1ccc(C2Sc3ccccc3N(CCN(C)C)C(=O)C2OC(C)=O)cc1 (stereo not given) [Diltiazem] | 104 | 107 | 92 (inactive) | 101 (inactive)
35 | CC1C(=O)CCC2C1(C)CCC1C2(C)CCC2(C)C3CC(C)(C)CCC3(C)CCC12C (stereo not given) [Friedelin] | 99.5 | 102 | 96.1 (inactive) | 87.8 (inactive)
36 | CC12CCc3occc3C1CCC13CC(=O)C(CCC12)C3 (stereo not given) [16-Oxocafestol] | 101 | 97.5 | 97.4 (inactive) | 98.5 (inactive)
37 | CC(=O)OC1(C(C)=O)CCC2C3C=C(Cl)C4=CC(=O)C5CC5C4(C)C3CCC21C (stereo not given) [Cyproterone acetate] | 91.8 | 99.8 | 92.2 (inactive) | 98.5 (inactive)
38 | CC(C(=O)O)c1cccc(Oc2ccccc2)c1 (stereo not given) [Fenoprofen] | 102 | 101 | 94.2 (inactive) | 120 (inactive)
39 | COC(=O)C(=C1OC(=O)C(c2ccccc2)=C1O)c1ccccc1 [Vulpinic acid] | 98.5 | 95.3 | 89.4 (inactive) | 91.2 (inactive)
40 | CCCCCC(O)C=CC=CCC=CCCCCCCC(=O)O (stereo not given) | 99.9 | 104 | 99.2 (inactive) | 94.6 (inactive)
41 | CCCOc1cc2c(cc1\C(C)=C/C=C/C(C)=C/C(=O)O)C(C)(C)CCC2(C)C | 97.9 | 107 | 90.3 (inactive) | 95.9 (inactive)
42 | CCCCCCCCCCCCCCCC(=O)OCC(COP(=O)(O)O)OC(=O)CCCCCCCCCCCCCCC (stereo not given) [Dipalmitoylphosphatidic acid] | 94.8 | 107 | 89.8 (inactive) | 107 (inactive)
43 | Nc1c2c(nc3ccccc13)CCCC2O.O=C(O)C=CC(=O)O (stereo not given) [Hydroxytacrine] | 106 | 101 | 91.5 (inactive) | 101 (inactive)
44 | COc1cc(C2Oc3cc(C4Oc5cc(O)cc(O)c5C(=O)C4O)ccc3OC2CO)ccc1O (stereo not given) [Silymarin] | 102 | 93.6 | 95.5 (inactive) | 88.3 (inactive)
45 | O=C(O)CO.[NH2-].[NH2-].[Pt+2] [Nedaplatin] | 94.6 | 92.6 | 96.9 (inactive) | 104 (inactive)
46 | CCCCCC(O)C=CC1C(O)CC(O)C1CC=CCCCC(=O)O (stereo not given) [9a,11b Prostaglandin F2] | 106 | 99.4 | 94.2 (inactive) | 101 (inactive)
47 | COc1ccc(Cl)cc1NC(=O)Nc1cc(C)nc2ccccc12 [N-(5-Chloro-2-methoxyphenyl)-N'-(2-methyl-4-quinolinyl)urea] | 90 | 103 | 104 (inactive) | 148 (active)
48 | O=C(Nc1ccc([N+](=O)[O-])cc1Cl)c1cc(Cl)ccc1O [Niclosamide] | 70 | 78.1 | 104 (inactive) | 120 (inactive)
49 | COc1cc2c3cc1Oc1cc(ccc1O)CC1c4c(cc(OC)c(O)c4Oc4ccc(cc4)CC3N(C)CC2)CC[N+]1(C)C.Cl.[Cl-] (single isomer, unassigned; (+)) [(+)-Tubocuraraine chloride] | 108 | 109 | 93.2 (inactive) | 99.2 (inactive)
50 | COc1ccc2c(c1)c(CC(=O)OCC(=O)O)c(C)n2C(=O)c1ccc(Cl)cc1 [Acemetacin] | 96.5 | 94.4 | 95.4 (inactive) | 104 (inactive)
